In the library only some 4.2% were active in any assay of this set; here they are far more common.
Sfp PPTase inh – qHTS Assay for Inhibitors of Bacillus subtilis Sfp phosphopantetheinyl transferase (PPTase) | Potency, µM, actives largely listed as inhibitors | Biochemical Sfp PPTase activity, qHTS | hit rate 3.5% among 310,000;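 further: the enzyme is Sfp with the accession as filed and its product quenches rhodamine fluorescence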
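Compounds were incubated with enzyme (final 15 nM) for 15 min at room temperature before substrate addition started the reaction. Fluorescence at 525 nm excitation, 598 nm emission was recorded immediately and after 30 minutes.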
ClpP mod – qHTS Assay for Activators of ClpP. ATP-dependent Clp protease proteolytic subunit (Bacillus subtilis (strain 168)), P80244. Potency, µM (doses to about 57.5 µM). AID 651965, 2013. purified B. subtilis ClpP, FRET peptide cleavage, 20 min. hit rate 1.9% among 340,000; active means well fitted falling curve with a large enough effect; inconclusive means small, poorly fitted or top-dose-only effect; inactive means no such curve, though single readings can be large or run the other way; further: the source files actives as falling curves though it sought activators and does not explain the sign; nearly all actives have a fitted effect of over 65% in size
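FRET quenching reversal measured ClpP activation: 10 microg/mL B. subtilis ClpP at pH 8 with the FRET-FV decapeptide, read at 430 nm after 320 nm excitation. The 20-min minus 0-min signal was scaled between DMSO/no-enzyme wells and ADEP (5.8 microM final).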
TCR activator – Activators of T cell receptors: qHTS campaign; Potency, µM (titrated, usually from 9.22 µM), hits mostly activators; primary human leukocytes, anti-CD3, IL-2 HTRF, 48 h; 330,000 tested, under 10 active
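IL-2 produced over 48 hr by a-CD3 bead-stimulated primary human leukocytes exposed to compounds was detected with a homogeneous time-resolved FRET immunoassay, 665nm acceptor signal after 320nm excitation.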
uPA generation – qHTS for Inhibitors of Cell Surface uPA Generation; cell surface uPA generation assay, qHTS; hit rate 0.31% among 330,000; AID 540303, 2011; Potency, µM (titrated, usually from 38.3 µM), most hits filed as inhibitors; active means well fitted inhibition curve with a large enough effect; inconclusive means small, poorly fitted or top-dose-only effect; inactive means no such curve, though single readings can be large or run the other way; tested in mouse RAW 264.7 cells; further: nearly all actives have a fitted effect of over 55% in size
A number is an active result; – = inactive; ? = inconclusive; · = no result given; ! = not confirmed by another sample. Unless noted, the call rests on the fitted dose curve; in most records, active means well fitted curve in the direction sought with a large enough effect; inconclusive means small, poorly fitted or top-dose-only effect, or another doubt; inactive means no such curve, though single readings can be large; an effect the other way counts as inactive or inconclusive.

SMILES	Sfp PPTase inh	ClpP mod	TCR activator	uPA generation
Cc1ccc(Cl)cc1N1CCN(C(=O)CSc2ccsc2[N+](=O)[O-])CC1	–	28.2µM	–	–
C=CCNc1nc(NCCOC)c2sc(-c3ccccc3)cc2n1	·	–	·	·
COC(=O)[C@H](CC(C)C)NC(=O)c1cc2c(cn1)[nH]c1ccccc12	45µM	–	–	–
CNC(=O)c1sc(=S)n(-c2ccc(OC)cc2)c1N	–	·	–	–
COc1ccc(/C=N\N2CCN(Cc3ccccc3Cl)CC2)cc1	79.4µM	–	–	–
COc1cccc(Sc2nc(N(C)C)ncc2S(=O)(=O)c2ccc(Cl)cc2)c1	·	–	·	·
COc1ccc(-c2cn3c4c(sc3n2)CCCC4)cc1	79.4µM	–	–	–
CC(=O)Nc1ccc(-n2nnnc2SCC(=O)Nc2cccc(NC(=O)c3ccco3)c2)cc1	50µM	–	–	–
COc1cccc(-c2nn[nH]n2)c1O	50µM	–	–	–
CCN(CC)c1ccc(NC(=S)NC(=O)C2CCC2)cc1	–	–	–	–
COc1ccc(-c2cc(C(=O)NN)[nH]n2)cc1OC	–	–	–	10µM
O=C(CC(C(=O)O)c1cccc(Br)c1)c1ccc(Cl)cc1 (stereo not given)	–	–	–	–
Cc1cccc(-c2nc(CSCC(=O)N3CCN(c4ccccc4)CC3)c(C)o2)c1	·	–	·	·
Cc1ccc(/C=C2\CC(C)CC3=C2NC(=S)NC3c2ccc(C)cc2)cc1 (stereo not given)	?	·	–	–
C/C(=C\c1ccco1)C1C(C#N)=C(N)OC2=C1C(=O)CC(C)(C)C2 (stereo not given)	20µM	–	–	–
O=C(O)C(Cc1ccccc1)N1C(=O)/C(=C/C=C/c2ccco2)SC1=S (stereo not given)	40µM	·	–	–
CC(Nc1oc(-c2ccc(COc3ccccc3)o2)nc1C#N)c1ccccc1 (stereo not given)	·	–	·	·
Cc1ccc(Cc2c(C)nc3nc(SCC(=O)NCc4ccco4)nn3c2C)cc1	–	–	–	–
Cc1cc(=O)[nH]c(SCC(=O)NCc2ccco2)n1	–	–	–	–
CC[C@@]1(c2ccccc2)NC(=O)NC1=O	–	·	·	·
CCCC[n+]1ccn(-c2nc3ccccc3nc2[N-]S(=O)(=O)c2cccs2)c1	35µM	·	–	–
O=C(NCc1ccc2c(c1)OCO2)c1ccc(C2SCC(=O)N2Cc2ccco2)cc1 (stereo not given)	35µM	–	–	·
Cc1cc(C(=O)CSc2nnc(-c3ccc(F)cc3)o2)c(C)n1CC1CCCO1 (stereo not given)	–	–	–	–
Cn1nccc1C(=O)Nc1cccc(S(=O)(=O)N2CCOCC2)c1	–	–	–	–
CCN(CC)c1ccc(NC(=O)c2cc(S(=O)(=O)N3CCc4ccccc43)cn2C)c(C)c1	·	–	·	·
SMILES	Sfp PPTase inh	ClpP mod	TCR activator	uPA generation
CC(C)C1Nc2ccc(S(N)(=O)=O)cc2C2C=CCC21 (stereo not given)	35µM	–	–	–
Cc1ccc(CCNc2ncnc3onc(C)c23)cc1	·	–	·	·
NS(=O)(=O)c1ccc(CCNC(=O)c2cc(-c3ccc(Br)cc3)nc3ccccc23)cc1	–	–	–	–
CNC(=S)/N=C(\Nc1ccc(C)cc1)c1ccccc1	7.1µM	·	–	–
O=C(CN(c1ccccc1Cl)S(=O)(=O)c1ccccc1)NCc1ccccc1	–	–	–	–
COCCN(C(C)=O)c1nnc(-c2ccccn2)s1	–	?	–	–
COC(=O)c1ccc(COc2ccc3c4c(c(=O)oc3c2)CCC4)o1	–	3.16µM	–	–
Cc1ccc(CSc2nc3ccccc3c(=O)n2CCCC(=O)NCc2ccco2)cc1	25.1µM	–	–	·
Cc1cccc(CCNC(=O)CCc2c(C)nc3c(c(C)nn3-c3ccccc3)c2C)c1	·	32µM	·	·
COCCCNc1ncnc2c1sc1nc(-c3ccco3)c3c(c12)CC(C)(C)OC3	?	–	–	?
CCOP(=O)(OCC)C(NC(=O)Nc1ccc(Cl)cc1)C(N)=O (stereo not given)	–	–	–	–
O=C(CSc1nnc(-c2ccc(Cl)cc2)n1Cc1ccco1)c1cccs1	22.4µM	–	–	–
CC(C)COC(=O)Cc1c(O)c2ccccc2[nH]c1=O	–	28.2µM	–	–
COc1ccc(N(C)C(=O)CCC(=O)Nc2ccc3nc(N4CCOCC4)cc(C)c3c2)c(OC)c1	–	28µM	–	·
CCN1CCN(C(c2ccc(F)cc2)c2sc3nc(-c4ccco4)nn3c2O)CC1 (stereo not given)	·	–	·	·
N[C@H](C(=O)O)C1C(C(=O)O)C1C(=O)O (stereo not given in full)	50µM	·	·	·
Cc1cccc2[nH]c(SCC(=O)N3CCOCC3)nc12	–	–	–	–
O=C(Nc1ccccc1OC(F)F)c1ccc(S(=O)(=O)N2CCOCC2)cc1	–	–	–	–
Cc1[nH]c2ccccc2c1CN1CCC(Cc2ccccc2)CC1	79µM	–	–	–
O=C(NCCO)c1cc2cc(Cl)cc(Cl)c2oc1=O	35.5µM	·	–	–
CCn1c(=O)c2sccc2n2c(CCCC(=O)NCc3cccnc3)nnc12	–	–	–	–
COc1cccc2[nH]c3c(N4CCC(C)CC4)ncnc3c12	–	14.1µM	–	·
OCC1OC(n2cnc3c(=S)nc[nH]c32)CC1O (stereo not given)	·	–	–	–
CC1C[C@@]2(NC(=O)NC2=O)C(C)CN1C (stereo not given in full)	–	–	–	–
O=C(Nc1ccccc1Cl)C(Cl)C(=O)c1ccccc1 (stereo not given)	–	·	–	–
SMILES	Sfp PPTase inh	ClpP mod	TCR activator	uPA generation
CC1(C)CC(=O)C2=C(C1)OC(N)=C([N+](=O)[O-])C2c1ccc(F)cc1 (stereo not given)	–	–	–	–
CCCCNc1nc2c(S(=O)(=O)c3ccc(C)c(C)c3)nnn2c2ccsc12	·	28µM	·	·
O=C(O)c1ccc(N2C(=O)/C(=C/c3ccc(-c4ccc([N+](=O)[O-])cc4)o3)C=C2c2ccccc2)cc1	50µM	·	–	–
Cc1ncc(CO)c(/C=N/NC(=O)c2ccc(O)cc2)c1O	–	?	–	–
CCCOc1ccc(NC(=O)CC2C(=O)N(c3ccccc3)C(=O)N2Cc2ccc(F)cc2)cc1 (stereo not given)	·	–	·	·
C/C(=C\c1ccco1)C1C(C#N)=C(N)Oc2n[nH]c(-c3ccc(C)cc3)c21 (stereo not given)	?	–	–	–
COc1ccc(OC)c2c1C(=O)CC2C (stereo not given)	·	–	·	·
Nc1ccc2nc(-c3ccc(Cl)cc3)[nH]c2c1	–	–	–	4.5µM
CCCCC(=O)N1CC(=O)Nc2ccc(F)cc2C1c1ccc(F)cc1 (stereo not given)	–	20µM!	–	–
Fc1ccc2nc(Nc3nc4cc5c(cc4s3)OCO5)sc2c1	–	?	–	–
COC(=O)c1ccc(NC(=O)c2ccc(NS(=O)(=O)c3cccc4cccnc34)cc2)cc1	–	·	–	–
Nc1c(-c2ccccc2)nc(Cl)nc1-c1ccccc1	–	32µM	–	–
Cc1ccc(CSc2nc3c(c(=O)[nH]2)C(c2ccncc2)C2=C(CCCC2=O)N3)cc1 (stereo not given)	–	14µM	–	–
COc1ccc(-c2nc(-c3cccs3)c(-c3cccs3)[nH]2)cc1OC	–	35µM	–	–

Compound activity (PubChem BioAssay)
